D1 mod – D1 CRE-luciferase signal change, two-sided – cell-based, HEK293 D1, dopamine EC30, D1 allosteric modulator project, primary screen; D(1A) dopamine receptor (Homo sapiens), P21728; B-score at 10 µM; dopamine EC30 potentiation; actives deviate in either direction; 5.9% of 58,000 active; AID 641, 2007;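 active = luminescence count or its row- and column-corrected plate score outside the 99.7% band of the plate's sample wells, on either side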
FAK blocker – FAK kinase inhibitors, primary screen, biochemical; inhibition, %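 (tested at 7 µM)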; 0.84% of 97,000 active; Focal adhesion kinase 1 (Homo sapiens), Q05397; biochemical FAK kinase activity assay;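 note: 0% = DMSO and 100% = reference compound high control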
Target sequence (Q05397 whole entry, looked up): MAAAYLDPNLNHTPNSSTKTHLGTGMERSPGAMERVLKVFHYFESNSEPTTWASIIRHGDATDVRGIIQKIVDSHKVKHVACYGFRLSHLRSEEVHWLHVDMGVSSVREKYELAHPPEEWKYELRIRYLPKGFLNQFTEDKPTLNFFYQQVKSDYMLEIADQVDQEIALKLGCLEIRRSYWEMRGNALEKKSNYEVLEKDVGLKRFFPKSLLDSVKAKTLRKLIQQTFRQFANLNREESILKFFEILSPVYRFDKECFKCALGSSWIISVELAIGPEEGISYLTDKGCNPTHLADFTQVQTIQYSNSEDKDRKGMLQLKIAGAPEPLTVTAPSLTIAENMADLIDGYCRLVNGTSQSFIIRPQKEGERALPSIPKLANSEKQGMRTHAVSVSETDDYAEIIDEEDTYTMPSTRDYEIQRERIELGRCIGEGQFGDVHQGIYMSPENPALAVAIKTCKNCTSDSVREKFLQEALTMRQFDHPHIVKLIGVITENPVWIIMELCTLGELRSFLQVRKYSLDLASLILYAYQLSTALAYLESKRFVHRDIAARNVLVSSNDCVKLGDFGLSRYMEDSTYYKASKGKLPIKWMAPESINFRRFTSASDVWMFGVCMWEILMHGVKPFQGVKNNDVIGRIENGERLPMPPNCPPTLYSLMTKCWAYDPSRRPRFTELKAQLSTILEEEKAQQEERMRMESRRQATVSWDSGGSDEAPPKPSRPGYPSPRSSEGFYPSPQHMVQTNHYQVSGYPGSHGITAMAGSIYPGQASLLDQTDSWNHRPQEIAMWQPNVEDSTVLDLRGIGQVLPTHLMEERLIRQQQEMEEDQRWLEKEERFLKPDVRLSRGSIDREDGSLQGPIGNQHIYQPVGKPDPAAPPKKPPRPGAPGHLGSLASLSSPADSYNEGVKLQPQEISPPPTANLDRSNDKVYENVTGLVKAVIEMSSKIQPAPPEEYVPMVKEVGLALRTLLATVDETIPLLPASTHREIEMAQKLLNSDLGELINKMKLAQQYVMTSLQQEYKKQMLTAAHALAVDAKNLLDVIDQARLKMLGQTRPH
hDAT+cocaine – changed hDAT dopamine uptake under cocaine IC80, either direction, primary screen, cocaine antagonist project, cell-based, LLC-PK1 hDAT, [14C]-dopamine uptake, MLSMR; LLC-PK1 hDAT cells, [14C]-dopamine uptake with cocaine IC80; actives deviate in either direction; B-score at 10 µM; 1.3% of 110,000 active;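 active = Z score or B-score, a plate-position-corrected score, falls beyond the plate's 99.7% confidence bounds, in either direction; inactive = both scores lie inside the 99.7% bounds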;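 note: scored against the spread of the other compound wells on the same plate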
Mac1 fbg enh – enhancers of CD11b/CD18 adhesion to fibrinogen, primary screen, K562 cells, luminescence; Integrin beta-2 (Homo sapiens) + Integrin alpha-M (Homo sapiens), P05107+P11215; ATPlite luminescence; activation, % at 10 µM; 0.07% of 93,000 active;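 active = 10 µM primary screen giving 50% or more activity, confirmed by 40% or more on retest at that dose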
PTK2B oligo ant – antagonists of Pyk2 self-association, primary screen, Q293 cells, FERM NanoBiT luminescence, HTS | Protein-tyrosine kinase 2-beta (Homo sapiens), Q14289 | active compounds read low | z-score (the deposit names both 25 µM and 10 µM) | 0.83% of 99,000 active;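 active = Z-score of -3 or lower, scaled per plate to the spread of control and sample wells; inactive = z-score above -3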;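 note: negative z-score means lost luminescence so less FERM oligomerization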
CD11b adhes inh – inhibitors of CD11b/CD18 adhesion to fibrinogen, primary screen, K562 cells, luminescence | inhibition, % at 10 µM | 0.54% of 93,000 active | ATPlite luminescence; Mn2+ added to activate the integrin | Integrin beta-2 (Homo sapiens) + Integrin alpha-M (Homo sapiens), P05107+P11215;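 active = primary inhibition of 50% or more at 10 µM, then 40% or more on retest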
FAK inh conf – FAK kinase inhibitors, retest, confirmation, biochemical | shares compounds with FAK blocker | FAK kinase biochemical inhibition assay | inhibition, % at 7 µM | 28% of 750 active | AID 794, 2007
The depositor's hits bear a star; / = not tested or not shown. The entries come from a sample that favours hits as a whole. Cut-off read from the data, not from the text of the source, unless noted: active = inhibition above about 19%; inactive = the rest.

SMILES	D1 mod	FAK blocker	hDAT+cocaine	Mac1 fbg enh	PTK2B oligo ant	CD11b adhes inh	FAK inh conf
CN(C)S(=O)(=O)c1cccc(NC(=O)Cn2cnc3ccccc3c2=O)c1	/	1	0.14	-1	0.08	7	/
CCOc1ccc(-c2nc(N)nc(C)c2-c2ccc(OC)c(OC)c2)c(O)c1	2.2	5	0.51	-4	-0.02	-11	/
COc1ccc(-c2[nH]ncc2/C=N\NS(=O)(=O)c2ccccc2)cc1OC	/	22*	/	-4	2.6	-23	15
CC(NC(=O)Nc1nnc(C(F)(F)F)s1)N1C(=O)C2C3C=CC(C3)C2C1=O (configuration not stated)	-0.12	6	-0.073	/	0.29	/	/
Cc1cc(C)n2c(SCC(=O)NCc3ccco3)nnc2n1	-0.6	0	-0.18	0	0.62	2	/
CCOC(=O)c1ccc(NC(=O)CSc2nc(C)cc(=O)[nH]2)cc1	0.53	20*	0.4	2	0.16	-2	5
CN(C)c1ccc(/C=C(/NC(=O)c2ccccc2)C(=O)N/N=C/c2ccc([N+](=O)[O-])c(O)c2)cc1	/	20*	2.1	-3	-0.75	13	5
c1ccc(C2=Nn3c(nnc3-c3ccccn3)SC2)cc1	/	-4	-1.2	-1	-0.3	-12	/
CC1CCCCN1C(=O)CSc1ccc(-c2ccc(F)cc2)nn1 (configuration not stated)	0.75	26*	1.7	1	0.56	0	10
CCC(C)n1c(NC(=O)c2ccccc2)c(C#N)c2nc3ccccc3nc21 (configuration not stated)	/	25*	-0.48	/	-0.5	/	-3
CCOC(=O)Cc1nnc(NC(=O)c2ccccc2OC)s1	-0.73	5	-0.092	2	-0.68	43	/
CCN(CC)c1ccc2cc(-c3nc4ccccc4n3C)c(=O)oc2c1	-0.017	-3	-0.087	-6	-1.4	-4	/
COC(=O)c1ccccc1NC(=O)c1cccc(COc2ccccc2Cl)c1	/	23*	0.46	-2	-0.85	16	0
COc1ccc(C2OC(=O)CC2C(=O)NC2CCCCCC2)cc1OC (configuration not stated)	0.27	21*	-0.12	-5	0.7	4	2
O=C(NC(NC(=S)Nc1ccc(Cl)cc1Cl)C(Cl)(Cl)Cl)c1cccc([N+](=O)[O-])c1 (configuration not stated)	/	3	-1.2	/	0.76	/	/
C=CCc1cccc(OC)c1OCCOCCn1ccnc1	/	/	/	/	0.24	/	/
Cc1cccc(NC(=O)c2sc(Cl)nc2-c2ccccc2)c1	/	1	-0.65	-1	1.7	8	/
O=C(CSc1nnc(COc2cccc3cccnc23)o1)N1CCc2ccccc21	0.27	20*	0.71	8	0.89	7	8
CC1(C)Oc2ccc3ccc(=O)oc3c2/C(=C/NC2CCCCC2)C1=O	/	-1	0.18	/	-0.53	/	/
Cc1cccc(-n2nc3c(c2NC(=O)c2ccc(S(=O)(=O)N4CCOCC4)cc2)CSC3)c1C	0.42	10	/	0	1.4	15	/
N#CC1=C(N)Oc2n[nH]c(-c3cccs3)c2C1c1ccco1 (configuration not stated)	1.5	3	-0.83	-2	-1.1	21	/
CC(C)(C)C(=O)NC(=C(Cl)Cl)P(=O)(O)O	/	66*	-0.12	-2	-0.23	5	52*
CCCC(c1nnnn1Cc1ccco1)N1CCC(C(N)=O)CC1 (configuration not stated)	0.054	-2	-0.27	2	1.9	-4	/
COC(=O)c1ccc(OC)c(CSc2nnc(COc3cccc(C)c3)o2)c1	0.13	/	-0.76	2	-0.77	28	/
CCOc1ccccc1-c1nc(-c2ccc(NC(=O)Cc3ccc(OC)cc3)cc2)no1	0.36	25*	-0.092	/	-0.32	/	8
Cc1cc(C)c(NC(=O)CC(C)(C)C)c(Cl)c1	/	73*	-0.35	-1	1.3	5	2
N/C(=N\OC(=O)c1cccc2ccccc12)c1cccc([N+](=O)[O-])c1	/	28*	-1	/	0.97	/	7
COC(=O)c1ccc(C(=O)OC)c(NC(=O)CSCc2ccccc2Br)c1	/	-10	-0.78	11	0.13	-10	/
Cc1ccc(-c2c3c(nc4sc(C(N)=O)c(N)c24)CCC3)cc1	/	22*	-0.01	/	0.09	/	5
